PubChem BioAssay (Tox21)
Inconclusive results are not listed. A call without a number means that no potency is given here. Calls of active or inactive are those of the source. Unless noted, calls follow the shape of the dose curve; as a rule, active = well fitted curve in the direction sought with a large enough effect in the repeat runs; inconclusive = weak or mixed curves; inactive = no such curve, though single readings can be large; an effect the other way counts as inactive or inconclusive.

Tests used:
[1] = qHTS assay to identify small molecule antagonists of the thyroid receptor (TR) signaling pathway - cell viability counter screen (AID 743064); conditions: GH3.TRE-Luc viability, CellTiter-Fluor, 24 h; series mostly up to 70.3 µM; also: nearly all actives have a fitted effect of over 50% in size; also: potency is read from the fitted curve at half-maximal effect
Outline: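 Same-well viability check: GH3.TRE-Luc cells stimulated with 1 nM T3 alongside test compound for 23.5 h, followed by CellTiter-Fluor fluorescence.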

[2] = qHTS assay to identify small molecule antagonists of the thyroid receptor (TR) signaling pathway (AID 743065); conditions: GH3.TRE-Luc, T3-stimulated luciferase inhibition, 23.5 h; series mostly up to 70.3 µM; also: nearly all actives have a fitted effect of over 55% in size; also: potency is read from the fitted curve at half-maximal effect
Outline: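 Antagonism measured as loss of luciferase signal in GH3 cells stably carrying a TRE-luciferase reporter, co-treated with compound and T3 (1 nM final) for 23.5 h at 37 C. Viability was read in the same well by CellTiter-Fluor.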

[3] = system: thyroid hormone receptor (rat, GH3 cells); experiment: qHTS assay to identify small molecule agonists of the thyroid receptor (TR) signaling pathway (AID 743066; calls by dose curve); conditions: GH3.TRE-Luc cells, TR agonist luciferase, 24 h; series mostly up to 83.9 µM
[4] = qHTS assay to identify small molecule antagonists of the estrogen receptor alpha (ER-alpha) signaling pathway - cell viability counter screen (AID 743074; calls by dose curve;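 also: HEK293 cells carrying ER-alpha-UAS-bla reporter stimulated with 17beta-estradiol; nearly all actives have a fitted effect of over 45% in size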; also: potency is read from the fitted curve at half-maximal effect); conditions: ERalpha-bla HEK293 viability, CellTiter-Glo luminescence, 18 h; series mostly up to 69.4 µM
[5] = molecular target: Estrogen receptor (Homo sapiens) (UniProt P03372); experiment: qHTS assay to identify small molecule agonists of the estrogen receptor alpha (ER-alpha) signaling pathway (AID 743075; calls by dose curve;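 also: HEK293 GripTite cells with ER-alpha and UAS-driven beta-lactamase reporter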); conditions: HEK293 ER-alpha-UAS-bla, beta-lactamase FRET ratio, 18 h; series mostly up to 70.1 µM
[6] = molecular target: Estrogen receptor (Homo sapiens) (UniProt P03372); experiment: qHTS assay to identify small molecule agonists of the estrogen receptor alpha (ER-alpha) signaling pathway using the BG1 cell line (AID 743079); conditions: BG1Luc4E2 cells, ERE-luciferase agonist, 22 h; activation: at 70.3 µM (top of the series); also: nearly all actives have a fitted effect of over 20% in size; also: potency is read from the fitted curve at half-maximal effect
[7] = qHTS assay to identify small molecule antagonists of the estrogen receptor alpha (ER-alpha) signaling pathway using the BG1 cell line (AID 743080; calls by dose curve;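 also: BG1 cells stimulated with 17beta-estradiol alongside compound; nearly all actives have a fitted effect of over 25% in size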); conditions: BG1Luc4E2 ERE-luciferase antagonist mode, luminescence; series mostly up to 70.3 µM
Outline: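 BG1Luc4E2, endogenous ER-alpha, 4xERE-luc; 5 d charcoal-stripped FBS, phenol red free; 24 h plating; cpd + 17beta-estradiol 21.5 h, 37 C/5% CO2; CellTiter-Fluor viability 30 min, then ONE-Glo luciferase 30 min RT.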

[8] = qHTS assay to identify small molecule antagonists of the estrogen receptor alpha (ER-alpha) signaling pathway using the BG1 cell line - cell viability counter screen (AID 743081); conditions: BG1Luc4E2 viability, CellTiter-Fluor, 22 h; series mostly up to 70.3 µM;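 also: compound given together with 17beta-estradiol as the ER stimulus; nearly all actives have a fitted effect of over 45% in size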; also: potency is read from the fitted curve at half-maximal effect
[9] = molecular target: Aromatase (Homo sapiens) (UniProt P11511); experiment: qHTS assay to identify aromatase inhibitors (AID 743083); conditions: MCF-7 aro ERE, testosterone-driven ERE luciferase, 24 h; series mostly up to 70.3 µM; also: nearly all actives have a fitted effect of over 55% in size; also: potency is read from the fitted curve at half-maximal effect
[10] = qHTS assay to identify aromatase inhibitors - cell viability counter screen (AID 743084); conditions: MCF-7 aro ERE viability, CellTiter-Fluor, 24 h; series mostly up to 70.3 µM;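 also: cells stimulated with testosterone during compound exposure; nearly all actives have a fitted effect of over 55% in size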; also: potency is read from the fitted curve at half-maximal effect
[11] = molecular target: Aryl hydrocarbon receptor (Homo sapiens) (UniProt P35869); experiment: qHTS assay to identify small molecule that activate the aryl hydrocarbon receptor (AhR) signaling pathway (AID 743085); conditions: HepG2 AhR-luc (HG2L7.5c1), luciferase, 24 h; series mostly up to 70.3 µM;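 also: HG2L7.5c1 human HepG2 liver cells with stably integrated DRE-driven firefly reporter; nearly all actives have a fitted effect of over 15% in size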
Outline: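 Reporter assay in engineered HepG2 line HG2L7.5c1, whose plasmid carries twenty dioxin responsive elements upstream of firefly luciferase. Treatment lasted 24 h at 37C; ONE-Glo luminescence gauged induction.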

[12] = qHTS assay to identify small molecule that activate the aryl hydrocarbon receptor (AhR) signaling pathway - cell viability counter screen (AID 743086); conditions: HepG2-AhR-luc viability, CellTiter-Fluor, 24 h; series mostly up to 70.3 µM; also: nearly all actives have a fitted effect of over 45% in size; also: potency is read from the fitted curve at half-maximal effect
Outline: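 Cytotoxicity counter screen: CellTiter-Fluor signal (30 min, 37 C) in 4000 HepG2 cells/well carrying the DRE-luciferase reporter, following 24 h compound exposure at 37 C.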

[13] = molecular target: Peroxisome proliferator-activated receptor gamma (Homo sapiens) (UniProt P37231); experiment: qHTS assay to identify small molecule agonists of the peroxisome proliferator-activated receptor gamma (PPARg) signaling pathway (AID 743094; active = well fitted activation curve with a large enough effect in the signal ratio in the repeat runs, not every such curve was filed as active; the % refers to the signal ratio); conditions: HEK293H PPARg-UAS-bla, beta-lactamase FRET ratio, 17 h; series mostly up to 57 µM
Outline: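 Cell-based bla reporter, HEK293H background, PPARg-driven UAS. Pre-incubation 5 h, 37C, 5% CO2. Compound 17 h, 37C. Substrate 1 h RT; fluorescence.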

[14] = molecular target: Peroxisome proliferator-activated receptor gamma (Homo sapiens) (UniProt P37231); experiment: qHTS assay to identify small molecule antagonists of the peroxisome proliferator-activated receptor gamma (PPARg) signaling pathway (AID 743191; calls by dose curve; also: nearly all actives have a fitted effect of over 30% in size); conditions: HEK293H PPARg-UAS-bla, beta-lactamase ratio, antagonist, 17 h; series mostly up to 62.6 µM
Outline: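 Beta-lactamase reporter under UAS control in HEK293H PPARg-bla cells; compound treatment 17 h at 37C. Read-out: fluorescence intensity after 1 h room-temperature incubation with LiveBLAzer B/G FRET substrate.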

[15] = qHTS assay to identify small molecule antagonists of the peroxisome proliferator-activated receptor gamma (PPARg) signaling pathway - cell viability counter screen (AID 743194); conditions: PPARg-bla HEK293H viability, CellTiter-Glo luminescence, 17 h, co-treated with 50 nM rosiglitazone; series mostly up to 62.6 µM; also: nearly all actives have a fitted effect of over 55% in size; also: potency is read from the fitted curve at half-maximal effect
Outline: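 Viability was measured as CellTiter-Glo luminescence in GeneBLAzer PPARg UAS-bla HEK293H cells. These cells had been exposed 17 h at 37 C to compounds together with rosiglitazone at 50 nM final, with the beta-lactamase readout taken in the same wells.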

[16] = qHTS assay for small molecule agonists of the antioxidant response element (ARE) signaling pathway (AID 743202; active = well fitted activation curve with a large enough effect in the signal ratio in the repeat runs, not every such curve was filed as active; the % refers to the signal ratio); conditions: HepG2 ARE-bla reporter, beta-lactamase FRET, 16 h; series mostly up to 73.3 µM
Outline: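 After 16 hours of compound treatment at 37 C, HepG2 cells with a stably integrated ARE-driven beta-lactamase reporter were loaded 2 hours at room temperature with LiveBLAzer B/G FRET substrate and fluorescence intensity measured.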

[17] = qHTS assay for small molecule agonists of the antioxidant response element (ARE) signaling pathway - cell viability counter screen (AID 743203; calls by dose curve; also: nearly all actives have a fitted effect of over 55% in size; also: potency is read from the fitted curve at half-maximal effect); conditions: ARE-bla HepG2 viability, CellTiter-Glo luminescence, 16 h; series mostly up to 73.3 µM
Outline: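 Measured in the same wells as the beta-lactamase ARE reporter, this read-out is CellTiter-Glo luminescence from HepG2 ARE-bla cells given compounds for 16 hrs.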

[18] = qHTS assay for small molecule activators of the heat shock response signaling pathway - cell viability counter screen (AID 743209); conditions: HSE-bla HeLa viability, CellTiter-Glo luminescence, 5 h; series mostly up to 62.6 µM; also: nearly all actives have a fitted effect of over 50% in size; also: potency is read from the fitted curve at half-maximal effect
Outline: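 Same-well multiplex: after 2.5 h room-temperature incubation with LiveBLAzer B/G substrate and fluorescence reading, CellTiter-Glo reagent was added to HSE-bla HeLa cells that had received compound for 5 h at 37 C; luminescence read after 30 min.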

[19] = qHTS assay for small molecule activators of the heat shock response signaling pathway (AID 743210; active = well fitted activation curve with a large enough effect in the signal ratio in the repeat runs, with a control signal flat, not every such curve was filed as active; the % refers to the signal ratio); conditions: HeLa HSE-bla reporter, beta-lactamase ratio, 5 h; series mostly up to 62.6 µM
Outline: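 Compound exposure lasted 5 h at 37 C in HeLa cells carrying a heat-shock-element-driven beta-lactamase reporter. Read-out: fluorescence intensity after 2.5 h room-temperature loading with LiveBLAzer B/G FRET substrate.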

[20] = molecular target: Estrogen receptor (Homo sapiens) (UniProt P03372); experiment: qHTS assay to identify small molecule antagonists of the estrogen receptor alpha (ER-alpha) signaling pathway (AID 743069; active = well fitted curve in the direction sought with a large enough effect in the signal ratio in the repeat runs, not every such curve was filed as active; the % refers to the signal ratio; also: potency is read from the fitted curve at half-maximal effect); conditions: HEK293 ER-alpha-UAS-bla, beta-lactamase ratio, antagonist mode; series mostly up to 69.4 µM
Outline: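 Antagonist mode: compounds in DMSO were co-added with 17beta-estradiol to ER-alpha-bla HEK293 cells (2% charcoal-stripped serum) and left 18 h at 37C. Reporter inhibition was measured as FRET fluorescence after 2 h LiveBLAzer substrate at room temperature.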

Sequence of Aromatase (Homo sapiens) (P11511 whole entry, looked up): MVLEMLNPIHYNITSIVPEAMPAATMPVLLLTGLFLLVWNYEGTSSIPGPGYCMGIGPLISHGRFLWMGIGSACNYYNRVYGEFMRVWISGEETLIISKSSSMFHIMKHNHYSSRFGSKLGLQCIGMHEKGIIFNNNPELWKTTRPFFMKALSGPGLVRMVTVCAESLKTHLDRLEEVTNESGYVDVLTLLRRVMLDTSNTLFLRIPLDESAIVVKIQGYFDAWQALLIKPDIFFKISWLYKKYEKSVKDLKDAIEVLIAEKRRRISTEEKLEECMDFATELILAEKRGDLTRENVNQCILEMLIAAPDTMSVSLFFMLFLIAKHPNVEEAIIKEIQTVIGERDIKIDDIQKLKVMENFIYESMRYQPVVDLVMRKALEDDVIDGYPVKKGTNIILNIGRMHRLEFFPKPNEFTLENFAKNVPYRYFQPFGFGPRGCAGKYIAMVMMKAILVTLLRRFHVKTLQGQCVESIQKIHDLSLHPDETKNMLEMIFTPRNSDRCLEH
Sequence of Peroxisome proliferator-activated receptor gamma (Homo sapiens) (P37231 whole entry, looked up): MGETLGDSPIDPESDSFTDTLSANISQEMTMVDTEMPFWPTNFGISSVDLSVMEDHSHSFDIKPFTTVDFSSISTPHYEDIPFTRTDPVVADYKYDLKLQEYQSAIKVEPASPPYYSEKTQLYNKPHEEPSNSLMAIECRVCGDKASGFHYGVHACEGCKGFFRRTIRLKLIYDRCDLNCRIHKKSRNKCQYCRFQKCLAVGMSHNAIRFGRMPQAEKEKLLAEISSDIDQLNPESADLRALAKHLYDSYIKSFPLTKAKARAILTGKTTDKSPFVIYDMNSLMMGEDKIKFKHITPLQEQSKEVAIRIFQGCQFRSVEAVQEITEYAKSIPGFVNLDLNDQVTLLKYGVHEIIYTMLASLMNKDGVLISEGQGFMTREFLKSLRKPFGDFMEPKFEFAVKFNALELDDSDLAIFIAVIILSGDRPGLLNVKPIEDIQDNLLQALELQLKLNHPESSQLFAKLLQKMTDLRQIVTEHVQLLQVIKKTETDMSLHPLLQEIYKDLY
Sequence of Aryl hydrocarbon receptor (Homo sapiens) (P35869 whole entry, looked up): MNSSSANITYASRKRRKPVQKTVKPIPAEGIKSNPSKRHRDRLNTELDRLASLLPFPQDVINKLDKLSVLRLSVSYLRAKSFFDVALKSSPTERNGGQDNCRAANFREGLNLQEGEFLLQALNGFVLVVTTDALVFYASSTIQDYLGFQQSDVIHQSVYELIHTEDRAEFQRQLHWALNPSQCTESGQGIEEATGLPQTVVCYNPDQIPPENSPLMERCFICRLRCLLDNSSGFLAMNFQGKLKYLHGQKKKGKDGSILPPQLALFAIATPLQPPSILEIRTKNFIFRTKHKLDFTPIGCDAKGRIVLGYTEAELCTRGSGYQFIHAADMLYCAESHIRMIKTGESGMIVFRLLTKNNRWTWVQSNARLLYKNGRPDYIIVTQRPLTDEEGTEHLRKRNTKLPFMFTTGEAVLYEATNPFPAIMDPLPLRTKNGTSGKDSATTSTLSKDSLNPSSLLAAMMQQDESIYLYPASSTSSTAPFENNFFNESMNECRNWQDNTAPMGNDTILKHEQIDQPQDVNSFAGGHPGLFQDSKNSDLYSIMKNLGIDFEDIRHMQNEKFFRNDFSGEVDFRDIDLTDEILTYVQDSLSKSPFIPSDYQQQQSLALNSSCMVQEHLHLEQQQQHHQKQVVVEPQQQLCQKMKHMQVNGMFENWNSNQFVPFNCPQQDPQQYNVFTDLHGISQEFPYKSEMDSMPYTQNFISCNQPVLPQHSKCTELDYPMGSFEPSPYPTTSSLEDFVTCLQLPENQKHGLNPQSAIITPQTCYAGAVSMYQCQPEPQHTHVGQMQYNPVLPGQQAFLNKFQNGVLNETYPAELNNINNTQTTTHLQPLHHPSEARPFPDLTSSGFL
Sequence of Estrogen receptor (Homo sapiens) (P03372 whole entry, looked up): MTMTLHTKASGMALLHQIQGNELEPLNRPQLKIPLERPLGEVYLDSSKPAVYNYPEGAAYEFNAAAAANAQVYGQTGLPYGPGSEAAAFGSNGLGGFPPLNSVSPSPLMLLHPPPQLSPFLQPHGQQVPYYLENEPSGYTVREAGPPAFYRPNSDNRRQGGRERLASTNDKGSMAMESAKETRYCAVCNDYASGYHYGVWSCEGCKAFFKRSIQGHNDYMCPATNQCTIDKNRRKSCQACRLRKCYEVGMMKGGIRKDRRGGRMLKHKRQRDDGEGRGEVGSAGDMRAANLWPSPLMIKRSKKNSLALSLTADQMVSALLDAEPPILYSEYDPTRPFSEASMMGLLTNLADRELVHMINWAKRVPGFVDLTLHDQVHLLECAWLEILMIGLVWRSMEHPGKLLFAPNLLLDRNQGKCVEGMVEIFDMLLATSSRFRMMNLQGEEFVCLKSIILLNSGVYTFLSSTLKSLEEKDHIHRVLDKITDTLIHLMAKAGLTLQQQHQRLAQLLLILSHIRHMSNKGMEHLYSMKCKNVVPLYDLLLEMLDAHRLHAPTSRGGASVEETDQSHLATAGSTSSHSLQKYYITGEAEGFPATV

Row | Compound | Potency [1] | Potency [2] | outcome [3] | Potency [4] | Potency [5] | Potency [6] | Potency [7] | Potency [8] | Potency [9] | Potency [10] | Potency [11] | Potency [12] | Potency [13] | Potency [14] | Potency [15] | Potency [16] | Potency [17] | Potency [18] | Potency [19] | Potency [20]
1 | CCCCCC[C@@H](O)C/C=C\CCCCCCCC(=O)OCC(O)CO (stereo not given in full) | inactive | inactive | inactive | inactive | inactive | inactive | inactive | inactive | inactive | inactive | inactive | inactive | inactive | inactive | inactive | inactive | inactive | inactive | – | –
2 | Cc1cccc(N(C)C(=S)Oc2ccc3c(c2)CCC3)c1 | inactive | inactive | inactive | inactive | inactive | inactive | – | – | inactive | inactive | inactive | – | inactive | – | inactive | – | inactive | inactive | inactive | –
3 | CN1C(=O)N(c2ccccc2Br)Cc2cnc(Nc3ccc4c(c3)OCC(CO)O4)nc21 (stereo not given) | 54.5 µM (active) | 27.3 µM (active) | inactive | – | – | – | – | – | – | – | – | – | – | – | 49 µM (active) | – | – | inactive | – | 2.75 µM [cytotoxic] (active)
4 | Cc1ccc(OC(=O)c2ccccc2O)cc1 | inactive | inactive | inactive | inactive | – | – | – | inactive | inactive | inactive | inactive | inactive | inactive | inactive | inactive | inactive | inactive | inactive | inactive | –
5 | CCC1NC(=O)c2cc(S(N)(=O)=O)c(Cl)cc2N1 (stereo not given) | inactive | inactive | inactive | – | – | – | – | inactive | inactive | – | – | inactive | inactive | inactive | inactive | inactive | inactive | – | inactive | –
6 | CCCCCCCCCCCCCCN(CCO)CCO | 19.3 µM (active) | 17.2 µM (active) | inactive | 54.9 µM (active) | – | – | – | inactive | 27.3 µM (active) | 43.3 µM (active) | inactive | – | – | – | 43.6 µM (active) | – | 61.1 µM (active) | 24.5 µM (active) | – | –
7 | CCCCCCNC(=O)n1cc(F)c(=O)[nH]c1=O | 10.6 µM (active) | 2.66 µM (active) | inactive | inactive | – | – | – | inactive | inactive | inactive | inactive | inactive | – | – | inactive | – | inactive | inactive | inactive | –
8 | Cc1cc(=O)c2c(O)c3c(O)cc(=O)c4c3c3c(cc(O)c1c23)C(C)(C)C=4O | 0.841 µM (active) | 0.596 µM (active) | – | – | – | – | – | – | – | inactive | – | inactive | – | – | – | – | – | – | – | –
9 | O=c1cc(-c2ccccc2)oc2ccc3ccccc3c12 | inactive | 9.69 µM (active) | inactive | – | inactive | 2.43 µM (active) | – | inactive | 13.7 µM (active) | inactive | – | – | – | inactive | 19.5 µM (active) | – | – | 24.5 µM (active) | – | –
10 | OCCN1CCN(CCCN2c3ccccc3Sc3ccc(Cl)cc32)CC1 | 3.59 µM (active) | 5.07 µM (active) | – | inactive | inactive | inactive | inactive | inactive | inactive | – | – | – | inactive | – | – | – | 29.8 µM (active) | inactive | inactive | inactive
11 | Nc1cccc2c1CN(C1CCC(=O)NC1=O)C2=O (stereo not given) | inactive | – | inactive | inactive | inactive | inactive | inactive | inactive | inactive | inactive | inactive | – | inactive | inactive | inactive | inactive | inactive | inactive | – | inactive
12 | C=COCC(C)C | inactive | – | inactive | inactive | inactive | inactive | inactive | inactive | inactive | inactive | inactive | inactive | inactive | inactive | – | inactive | inactive | inactive | inactive | inactive
13 | CC1=C(Br)C(=O)C(Br)=C/C1=C(/c1ccccc1S(=O)(=O)O)c1cc(Br)c(O)c(Br)c1C | 46.6 µM (active) | 18.6 µM (active) | inactive | – | – | – | – | 37 µM (active) | 18.6 µM (active) | 23.4 µM (active) | inactive | 18.6 µM (active) | inactive | – | inactive | inactive | inactive | inactive | inactive | –
14 | NNC(=O)CP(=O)(c1ccccc1)c1ccccc1 | inactive | inactive | inactive | inactive | – | – | – | inactive | – | – | – | inactive | – | – | inactive | inactive | inactive | inactive | inactive | –
15 | COC(=O)C1=C(C)NC(C)=C(C(=O)O[C@@H]2CCCN(Cc3ccccc3)C2)[C@@H]1c1cccc([N+](=O)[O-])c1 | 26.6 µM (active) | 11.9 µM (active) | – | inactive | inactive | inactive | inactive | – | 29.8 µM (active) | inactive | – | – | – | – | inactive | – | – | inactive | inactive | 26.8 µM [inhibitor] (active)
